CRFR2-BP antag = antagonists of CRF-BP/CRF-R2 complex, primary screen, cell-based, HEK293, calcium dye fluorescence, uHTS. CRF-induced calcium fluorescence. inhibition, % at 11.8 µM. 0.59% of 350,000 active. AID 588475, 2011;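 active = inhibition of the ligand-induced calcium signal above about 50% at the single tested concentration, limit read from the data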
TLR9-MyD88 inh = inhibitors of TLR9-MyD88 association in cells, primary screen, cell-based, CHO, BLA complementation, fluorescence; CCF4 FRET ratio; Toll-like receptor 9 (Homo sapiens) + Myeloid differentiation primary response protein …; inhibition, % at 4.98 µM; 0.21% of 340,000 active;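 active = inhibition above the mean over all tested compounds plus 3 SD, cut at about 21% in these data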
ABHD5 PLIN5 PPI = ABHD5-PLIN5 interaction inhibitors, primary screen, cell lysate, split luciferase complementation, luminescence; Split G. princeps luciferase complementation, 4 h; inhibition, % at 4 µM; 0.78% of 360,000 active;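 active = inhibition above the mean inhibition across every tested compound plus 3 SD, cut at about 22% in these data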
NOD2 RIPK2 PPI = NOD2-RIPK2 binding disruptors in cells, primary screen, fluorescence, CHO cells, BLA complementation. Receptor-interacting serine/threonine-protein kinase 2 (Homo sapiens), O43353. CCF4 ratio. inhibition, % at 4.98 µM. 0.38% of 360,000 active. AID 624267, 2012; in the data active = inhibition above about 21%
TLR4 MyD88 comp = inhibitors of TLR4-MyD88 association in cells, primary screen, cell-based, HeLa CL3-4, BLA complementation, FRET ratio. HeLa CL3-4 TLR4/MyD88 BLA complementation. 0.18% of 200,000 active. inhibition, % at 8.4 µM; in the data active = inhibition above about 25%
HTR2A ag = mouse Htr2a agonists via beta-arrestin recruitment, primary screen, cell-based, luminescence; activation, % at 7.6 µM; 0.66% of 360,000 active; 5-hydroxytryptamine receptor 2A (Mus musculus), P35363; CHO-K1 mHTR2A beta-arrestin complementation; percent of 30 µM serotonin response;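 active = activation above a run cutoff, the mean activation of all tested compounds plus 3 SD, cut at about 14% in these data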
Target sequence (P35363 whole entry, looked up): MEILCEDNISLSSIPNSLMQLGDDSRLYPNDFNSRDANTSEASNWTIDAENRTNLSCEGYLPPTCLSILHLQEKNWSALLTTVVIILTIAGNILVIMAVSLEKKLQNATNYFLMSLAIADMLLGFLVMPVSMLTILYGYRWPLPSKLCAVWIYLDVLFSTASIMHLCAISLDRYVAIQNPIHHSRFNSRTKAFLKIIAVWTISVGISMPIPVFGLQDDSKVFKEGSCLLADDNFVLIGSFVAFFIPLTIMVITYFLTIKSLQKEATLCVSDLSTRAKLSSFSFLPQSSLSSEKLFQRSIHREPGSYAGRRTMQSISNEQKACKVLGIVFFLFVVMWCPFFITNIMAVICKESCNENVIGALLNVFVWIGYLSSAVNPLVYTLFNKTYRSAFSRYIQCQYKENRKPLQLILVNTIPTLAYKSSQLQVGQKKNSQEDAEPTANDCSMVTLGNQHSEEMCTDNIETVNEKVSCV
OPRM1 ag = OPRM1 agonists via beta-arrestin recruitment, confirmation, counter-screen for mouse HTR2A agonist project, cell-based, luminescence, single concentration. 5.3% of 2,300 active. activation, % at 9.3 µM. U2OS OPRM1 beta-arrestin PathHunter; DMSO 0%, DAMGO 9.3 µM 100%. shares compounds with HTR2A ag. AID 624380, 2012;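 active = mean activation above the mean of DMSO-only wells plus 3 SD, cut at about 0.5% in these data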
HTR2A ag conf = mouse HTR2A agonists, beta-arrestin recruitment, confirmation, cell-based, luminescence, CHO-K1 PathHunter, triplicate; shares compounds with HTR2A ag; DMSO 0%, 30 µM serotonin 100%; activation, % at 7.6 µM; 19% of 2,300 active;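 active = mean activation across triplicates above the hit threshold derived in the original primary screen, cut at about 15% in these data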
Of the large screens only hits and unclear results are named; the others gave an inactive call (follow-up assays come after a bar, where shown). In the library only some 2.4% were active in any assay of this set; here they are far more common.

CCNc1ccc2noc3c2c1C(=O)c1ccccc1-3	none
COc1cccc(-n2c(-c3ccccc3)c[nH]c2=S)c1	HTR2A ag 22 (no result: TLR4 MyD88 comp) | OPRM1 ag 0.5 | HTR2A ag conf inactive
Cc1ccc(C)c(N(C(=O)CCC(=O)Nc2cc(C)on2)C(C(=O)NC2CCCC2)c2ccco2)c1 (stereo not given)	HTR2A ag 17 | OPRM1 ag inactive | HTR2A ag conf inactive
COC(=O)C1=CN(c2ccc(OC)cc2OC)C(N)=C(C#N)C1c1ccccc1F (stereo not given)	none (no result: CRFR2-BP antag, TLR9-MyD88 inh, TLR4 MyD88 comp)
Cc1cc(C)c(OCC(=O)OCC(=O)N2CCN(C(=O)c3ccco3)CC2)c(C)c1	HTR2A ag 19 (no result: TLR4 MyD88 comp) | OPRM1 ag inactive | HTR2A ag conf inactive
O=S(=O)(N1CCCCC1)N1CCCN(S(=O)(=O)N2CCCCC2)CC1	HTR2A ag 15 | OPRM1 ag inactive | HTR2A ag conf inactive
CC(=O)NCCNc1nc2cc(-c3ccc4c(ccn4C)c3)sc2c(=O)n1C	none (no result: CRFR2-BP antag, TLR9-MyD88 inh, TLR4 MyD88 comp)
CC(=O)N1CCN(C(=O)c2ccc(S(=O)(=O)Nc3ccccc3Cl)cc2)CC1	HTR2A ag 15.8 (no result: TLR4 MyD88 comp) | OPRM1 ag 0.9 | HTR2A ag conf inactive
COc1cccc2cc(C(=O)NCc3ccco3)c(=O)oc12	none
CSc1ncnc2c1ncn2CCCN1CCN(Cc2cccc3ccccc23)CC1	none (no result: TLR4 MyD88 comp)
CCCCC[C@@H](C)N1C[C@H](COCc2ccccc2)Oc2cc(N3CCC[C@H]3CO)ccc2S1(=O)=O	none (no result: CRFR2-BP antag, TLR9-MyD88 inh, TLR4 MyD88 comp)
O=C(O)C1C2CCC(C2)C1C(=O)NCCc1cccc(Cl)c1 (stereo not given)	HTR2A ag 24.4 (no result: TLR4 MyD88 comp) | OPRM1 ag inactive | HTR2A ag conf inactive
O=C(c1ccco1)N1CCN(CCCCOc2ccc(F)cc2)CC1	HTR2A ag 18.6 | OPRM1 ag inactive | HTR2A ag conf 63.1
CCOCCn1c(=O)c2c(nc3n2CC(C)CN3CCc2ccccc2)n(C)c1=O (stereo not given)	HTR2A ag 15 (no result: TLR4 MyD88 comp) | OPRM1 ag inactive | HTR2A ag conf inactive
CCOC(=O)N1CCC(N2C(=O)c3ccccc3C2Nc2cccnc2)CC1 (stereo not given)	HTR2A ag 19.2 | OPRM1 ag inactive | HTR2A ag conf inactive
CCCCNC(=O)C1(C)CCN1C(=O)c1ccc2c(c1)CCO2 (stereo not given)	none (no result: CRFR2-BP antag, TLR9-MyD88 inh, TLR4 MyD88 comp)
CC(O)(c1cccnc1)c1nc(-c2cccc3cccnc23)cs1 (stereo not given)	none (no result: CRFR2-BP antag, TLR9-MyD88 inh, TLR4 MyD88 comp)
CCOc1ccccc1CN1CCNC(=O)C1CC(=O)NCCN1CCOC1=O (stereo not given)	HTR2A ag 15.0 (no result: TLR4 MyD88 comp) | OPRM1 ag inactive | HTR2A ag conf inactive
COc1ccc(-n2c(SCC(=O)Nc3cc(C)on3)nc3c(c2=O)SCC3)cc1OC	HTR2A ag 23 (no result: TLR4 MyD88 comp) | OPRM1 ag inactive | HTR2A ag conf inactive
CCOC(=O)c1cnn2c(N)c(C#N)cnc12	none
CC1CC(C)(C)NC(=S)N1CCCC(=O)NCc1ccccc1 (stereo not given)	HTR2A ag 15 | OPRM1 ag inactive | HTR2A ag conf inactive
COc1ccc(CCNC(=O)C(=O)NCC2OCCN2S(=O)(=O)c2ccc(C)cc2)cc1 (stereo not given)	none (no result: TLR4 MyD88 comp)
Cc1ccsc1C(=O)N1CCN(C(=O)c2ccco2)CC1	HTR2A ag 17 (no result: TLR4 MyD88 comp) | OPRM1 ag inactive | HTR2A ag conf inactive
O=C(Nc1ccc2c(c1)OCCO2)C1c2ccccc2OCC(=O)N1Cc1ccco1 (stereo not given)	none (no result: CRFR2-BP antag, TLR9-MyD88 inh, TLR4 MyD88 comp)
O=C(c1ccco1)N1CCN(Cc2ccccc2F)CC1	HTR2A ag 20 (no result: TLR4 MyD88 comp) | OPRM1 ag inactive | HTR2A ag conf 76
Cc1cccc(-c2cnc(C(O)c3ccc(F)c(C)c3)[nH]2)c1 (stereo not given)	none (no result: CRFR2-BP antag, TLR9-MyD88 inh, TLR4 MyD88 comp)
CCOC(=O)[C@]12CCCC=C1N(Cc1ccccc1)C(=O)[C@H](CC(=O)NCc1ccccc1)C2	none (no result: CRFR2-BP antag, TLR9-MyD88 inh, TLR4 MyD88 comp)
COCCNC(=O)C1CCCN(C(=O)c2ccc3c(c2)C(C)(C)CCC3(C)C)CC1 (stereo not given)	none (no result: CRFR2-BP antag, TLR9-MyD88 inh, TLR4 MyD88 comp)
COc1ccc(CCn2c3c(c(=O)[nH]c2=O)C(NC(=O)c2cccs2)(C(F)(F)F)C(=O)N3)cc1OC (stereo not given)	HTR2A ag 15.3 | OPRM1 ag inactive | HTR2A ag conf inactive
COc1cccc(Nc2ccccc2C(=O)O)c1	none
COC(=O)C1=C(C(=O)c2ccc(C)cc2)C(c2ccc(O)c(OC)c2)n2nnnc2N1 (stereo not given)	none
O=C1NC[C@H](CCCCN2C[C@H](Cc3ccccc3)N(CCC3CCCCC3)C(=O)C2=O)N(CCC2CCCCC2)C1=O	none (no result: CRFR2-BP antag, TLR9-MyD88 inh, TLR4 MyD88 comp)
CC1=C(C(=O)N(C(C)C)C(C)C)CC(CC(=O)NC2CC2)C(=O)N1CCCN1CCCC1=O (stereo not given)	none (no result: CRFR2-BP antag, TLR9-MyD88 inh, TLR4 MyD88 comp)
O=C(CN1CCN(C(c2ccccc2)c2ccccc2)CC1)N1CCOCC1	none
CCN(CC(=O)Nc1ccc(OC)cc1)C(=O)C1CC(=O)N(Cc2ccccc2)C1 (stereo not given)	HTR2A ag 16 (no result: TLR4 MyD88 comp) | OPRM1 ag inactive | HTR2A ag conf inactive
COc1ccc(S(=O)(=O)N2CCOC2CNC(=O)C(=O)NCCc2ccccc2)cc1 (stereo not given)	HTR2A ag 46 (no result: TLR4 MyD88 comp) | OPRM1 ag inactive | HTR2A ag conf inactive
NC(=O)c1cc(S(=O)(=O)N2CCN(c3cccc(Cl)c3)CC2)cs1	HTR2A ag 14.6 (no result: TLR4 MyD88 comp) | OPRM1 ag inactive | HTR2A ag conf inactive
CCCS(=O)(=O)NC(=O)C1(C)CCCN(C(=O)c2ccccc2C(F)(F)F)C1 (stereo not given)	HTR2A ag 19.7 (no result: CRFR2-BP antag, TLR9-MyD88 inh, TLR4 MyD88 comp) | OPRM1 ag inactive | HTR2A ag conf inactive
COc1cc(NC(=O)C2CC(c3ccccc3Cl)=NO2)cc(OC)c1OC (stereo not given)	HTR2A ag 18.2 (no result: TLR4 MyD88 comp) | OPRM1 ag inactive | HTR2A ag conf inactive
Cc1ccc(S(=O)(=O)N2CCN(C(=O)COC(=O)c3ccccc3OC(F)F)CC2)c(C)c1	none (no result: TLR4 MyD88 comp)
COc1ccc(C(=O)N=C2SC3CS(=O)(=O)CC3N2c2ccc(C(C)=O)cc2)cc1 (stereo not given)	HTR2A ag 16 (no result: TLR4 MyD88 comp) | OPRM1 ag inactive | HTR2A ag conf inactive
CN(CCc1ccccc1)c1cc2c(c3c1ccn3C)C1CCC2C1 (stereo not given)	none (no result: CRFR2-BP antag, TLR9-MyD88 inh, TLR4 MyD88 comp)
O=C1NC[C@@H](CCCCN2C[C@H](Cc3ccccc3)N(CCC3CCCCC3)C(=O)C2=O)N(Cc2ccccc2)C1=O	HTR2A ag 15 (no result: CRFR2-BP antag, TLR9-MyD88 inh, TLR4 MyD88 comp) | OPRM1 ag inactive | HTR2A ag conf inactive
CCCn1nc(C(=O)Nc2nc(-c3ccccn3)cs2)c2ccccc2c1=O	HTR2A ag 23 (no result: TLR4 MyD88 comp) | OPRM1 ag inactive | HTR2A ag conf inactive

Source: PubChem (several laboratories)
